Consider 6 compounds from the supplement of paper PMC11026393.

This assay concerns SH-SY5Y. Put plainly: difference in mean normalized H2B-mRuby nuclear fluorescence intensity relative to DMSO control (normalized intensity difference (DMSO = 0)); higher = stronger increase in transgene reporter fluorescence. The settings on record: 24 h. The method, then:
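Cancer cell lines stably expressing H2B-mRuby2 from a lentiviral PGK promoter were treated with each drug for 24 h and imaged on a Leica DMI8 (ex 541-551 / em 565-605 nm). Nuclei were segmented in CellProfiler. The value is the difference in mean per-nucleus normalized H2B-mRuby intensity versus DMSO-treated cells (about 3 repeats x 4 fields). Doxorubicin is itself fluorescent. Dasatinib is in nM.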

As for `COc1cc2ncnc(Nc3ccc(F)c(Cl)c3)c2cc1OCCCN1CCOCC1` (concentration unit: uM), the difference came out at 0.0355 (concentration: 1); 0.0288 (concentration: 2.5); 0.0297 (concentration: 5); 0.0546 (concentration: 10); 0.086 (concentration: 20).
The like results for `COc1cc([C@@H]2c3cc4c(cc3[C@@H](O[C@@H]3O[C@@H]5CO[C@@H](C)O[C@H]5[C@H](O)[C@H]3O)[C@H]3COC(=O)[C@H]23)OCO4)cc(OC)c1O` (concentration unit: uM) were, in that order, 0.0162, 0.042, 0.0775, 0.0738 and 0.0983.
For `Nc1ncn([C@@H]2O[C@H](CO)[C@@H](O)[C@H]2O)c(=O)n1` (concentration unit: uM), in that order: 0.0451, 0.0373, 0.0486, 0.0991 and 0.0901.
With `Cc1[nH]c2ccccc2c1CCNCc1ccc(/C=C/C(=O)NO)cc1` (concentration unit: nM), the difference by setting is: (concentration: 10) 0.13; (concentration: 50) 0.783; (concentration: 100) 1.09; (concentration: 250) 1.19; (concentration: 500) 1.16.
With `Cc1nc(Nc2ncc(C(=O)Nc3c(C)cccc3Cl)s2)cc(N2CCN(CCO)CC2)n1` (concentration unit: nM), the difference by setting is: (concentration: 25) 0.0391; (concentration: 100) 0.111; (concentration: 250) 0.137; (concentration: 1000) 0.178; (concentration: 2500) 0.156.
For `COc1cccc2c1C(=O)c1c(O)c3c(c(O)c1C2=O)C[C@@](O)(C(=O)CO)C[C@@H]3O[C@H]1C[C@H](N)[C@H](O)[C@H](C)O1` (concentration unit: nM), in that order: -0.0232, 0.0095, 0.0862, 0.155 and 0.202.
